Screening data deposited in PubChem BioAssay by several laboratories.
KKLEB tox = cytotoxicity in KKLEB CF airway cells, primary screen, cytotoxicity control for CF NF-kB inhibitor project, cell-based, uHTS, fluorescence assay plates; KKLEB CF airway cells viability, ATPlite luminescence, overnight; active compounds read low; cells stimulated with P. aeruginosa culture filtrate; activity change (cytotoxicity), % at 5 µM; 0.36% of 360,000 active; AID 602141, 2011;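 active means corrected activity change at or below -50% at 5 µM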
CF NFkB inh = inhibitors of PAF-induced NF-kB signaling, primary screen, cell-based, GFP fluorescence, uHTS. KKLEB NF-kB-GFP reporter, GFP fluorescence overnight. inhibition, % at 5 µM. 0.86% of 360,000 active;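 active means at least 50% inhibition at 5 µM, scaled per plate between neutral and stimulator controls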;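 further: PAF is a Pseudomonas aeruginosa culture filtrate used as stimulus; plate controls were PAF-stimulated DMSO wells for no effect and unstimulated DMSO wells for full effect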
HIF-2a block = HIF-2a reporter inhibitors, primary screen, luminescence, 786-0 RCC cells | 786-0 RCC cells HIF-2a reporter, luciferase luminescence, overnight | inhibition, % at 18.8 µM | 0.72% of 360,000 active;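 active means inhibition of the luminescence signal of 40% or more relative to plate controls, in a single-dose primary screen at 18.75 µM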
Shn3 3UTR inh = reduction of Shn3 3'UTR firefly luciferase signal, primary screen, Schnurri-3 inhibitor project, cell-based, Clone20 osteoblasts, set 2; Clone20 osteoblast Shn3 3'UTR firefly luciferase, 24 h; inhibition, % at 12.5 µM; 0.52% of 360,000 active;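 active means mean inhibition of at least 75% with every replicate also reaching 75%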;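 further: 0% = median of neutral control wells and 100% = pilot-screen positive control compound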
TRPM1 prom inh = inhibitors of MITF-dependent TRPM1 promoter reporter, primary screen, cell-based, SK-MEL-5, single point, luciferase. SK-MEL-5 TRPM1 promoter luciferase, 24 h. inhibition, % at 12.5 µM. 0.83% of 330,000 active;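 active means mean inhibition across replicates of 60% or more, whatever share of single replicates reaches that level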
Peg3 prom inh = Peg3 promoter-driven luciferase inhibitors, primary screen, cell-based, HeLa, luciferase luminescence. 1.7% of 360,000 active. inhibition, % at 20 µM. HeLa PEG-Prom luciferase reporter, overnight;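 active means inhibition of at least 50% at 20 µM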
* = called active by the depositor; . = not tested or not shown. Sampled rows, rich in hits. Any-hit rate of the full collection: about 2.8%.

SMILES | KKLEB tox | CF NFkB inh | HIF-2a block | Shn3 3UTR inh | TRPM1 prom inh | Peg3 prom inh
Cc1cccc(NC(=O)/C(C#N)=C/c2cn(CC(=O)NCc3ccco3)c3ccccc23)c1 | -62.9* | 59.7* | 2.4 | 9.2 | 2.5 | 60.3*
Cc1cc(OCC(O)CNC(C)c2ccccc2)ccc1C(C)C (stereo not drawn) | 5.5 | 5.8 | 8.7 | 4.8 | 5.9 | 106.8*
O=C1NC2c3c(Cl)sc(Cl)c3C(=O)C2O1 (stereo not drawn) | -1.5 | 3.4 | 32.2 | -2.9 | 4.0 | 68.1*
CC1=CC(C)(C)Nc2ccc(OC(=O)C(Cc3ccccc3)N3C(=O)c4ccccc4C3=O)cc21 (stereo not drawn) | 3.3 | 13.2 | 80.7* | 29.6 | 16.8 | 4.5
CC(NCC(O)COc1ccc2ccccc2c1)c1ccccc1 (stereo not drawn) | 1.7 | 0.0 | 3.1 | 23.5 | 3.5 | 65.9*
CC(C)(C)OC(=O)N1CCC[C@H]1C(=O)N/N=C/c1cccc2nccnc12 | 1.5 | 0.8 | 14.2 | -13.0 | . | -5.4
Nc1cc2c(cc1C(=O)c1ccc(Cl)cc1)OCCO2 | -10.7 | -7.7 | -7.5 | 19.6 | 1.0 | 12.3
COc1ccc(NC(=O)C2CC2(Cl)Cl)cc1S(=O)(=O)N1CCCCC1 (stereo not drawn) | 21.5 | 16.5 | 22.3 | 1.0 | . | 7.5
CCOc1ccc(NC(=O)CN(C)C(=O)c2ccccc2SCc2c(C)noc2C)cc1OCC | 9.1 | -17.2 | 5.1 | 11.4 | 15.8 | -2.4
CC(NCC(O)COc1ccc(Br)cc1)c1ccccc1 (stereo not drawn) | -5.7 | -3.3 | 7.3 | 11.2 | -12.7 | -16.2
Cc1ccc(N2C(=N)/C(=C3/Nc4ccccc4S3)C(c3ccccc3)C2=O)cc1 (stereo not drawn) | 5.8 | -2.9 | -75.2 | -22.4 | -3.3 | -41.8
COc1ccccc1NC(=O)Nc1nc(C(N)CC(C)C)cs1 (stereo not drawn) | -3.6 | -4.2 | 5.5 | 7.9 | . | 61.3*
CC(NC(=O)c1ccc(OC2CCN(S(=O)(=O)N(C)C)CC2)cc1)C1CC1 (stereo not drawn) | -1.5 | 12.4 | -18.0 | -8.9 | -2.7 | -12.3
COC(=O)C[C@H]1C=C[C@H](NC(=O)Nc2ccccc2F)[C@@H](CO)O1 | . | . | 12.4 | . | . | .
O=C(O)c1cc(-c2ccccc2)n(-c2ccc(F)cc2)n1 | 1.0 | -21.5 | 24.9 | 2.2 | -4.2 | 78.2*
O=C(Cc1ccccc1[N+](=O)[O-])NCC(=O)c1ccc2c(c1)OCO2 | 2.4 | 4.2 | -159.7 | -5.1 | -4.4 | -134.7
COc1cc2ccccc2cc1C(=O)OCc1nc2ccsc2c(=O)[nH]1 | 0.8 | 4.9 | -16.6 | -10.8 | -19.0 | -2.9
CC(C)NC(=O)C(c1ccc(F)cc1)N(C(=O)CCC(=O)Nc1ccccn1)c1cccc(F)c1 (stereo not drawn) | 11.9 | 4.2 | 14.1 | 11.6 | 1.8 | -0.5
CCN(CC)C(=O)[C@H]1C[C@H](CC(=O)NCc2cccc(C(F)(F)F)c2)C(=O)N2CCc3c([nH]c4cc(-c5ccco5)ccc34)[C@]12C | 4.8 | 36.4 | -27.0 | 27.4 | 29.8 | 85.4*
COc1ccc(C)cc1NS(=O)(=O)c1ccc(-c2cnc(C3CC3)o2)cc1 | 10.6 | 40.8 | 39.9 | 89.6* | 68.4* | 5.7
CC1(C(=O)Nc2ccc(F)cc2F)CCN1C(=O)CCC1CCCC1 (stereo not drawn) | -0.9 | -6.0 | 15.9 | -3.3 | . | 10.8
CCCCNc1c(-c2ccc(OC)c(SC3CCCCC3)c2)nc2ccc(C)cn12 | -6.2 | 22.4 | -49.8 | 96.0* | 7.1 | 97.9*
Cc1nn(-c2ccccc2)c(N2CCCC2)c1/C=N/NC(=O)c1cc(-c2cccs2)nc2ccccc12 | -13.5 | 22.4 | 20.9 | 21.8 | 4.6 | 36.4
